High-throughput results: PubChem BioAssay, several laboratories
An excerpt weighted towards active compounds, which were near 4.6% of everything screened.
tim23-1 inh = growth inhibitors of tim23-1 mutant yeast, primary screen, luminescence, uHTS. inhibition, % at 20 µM. S. cerevisiae tim23-1 growth, BacTiter-Glo luminescence, 24 h. hit rate 1.3% among 330,000. AID 463212, 2010;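 active = growth inhibition of the mutant yeast at or above 50%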;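 also: temperature-sensitive mutant grown at 25 °C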
NALP3 yeast inh = NALP3 inflammasome inhibitors in reconstituted yeast, primary screen, luminescence, uHTS. inhibition, % at 10 µM. hit rate 0.39% among 330,000. Yeast reconstituted NLRP3/ASC/caspase-1, beta-gal luminescence, 24 h;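 active = inhibition of 50% or more; inactive = inhibition below 50%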
TIM10 inh = growth inhibitors of isogenic TIM10 control yeast, primary screen, counter-screen for tim10-1 yeast inhibitor project, luminescence, uHTS; S. cerevisiae TIM10 strain growth, BacTiter-Glo luminescence, 24 h; inhibition, % at 10 µM; hit rate 1.4% among 330,000; AID 463195, 2010;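 active = inhibition of 40% or more at the single tested concentration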;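 also: wild-type TIM10 isogenic control strain grown at permissive 25 °C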
SKKanGAS inh = S. pyogenes SKKanGAS growth inhibitors in kanamycin, primary screen, streptokinase expression inhibitor project, SKKanGAS strain, BacTiter-Glo luminescence. 6 h. AID 1662, 2009. hit rate 1.3% among 300,000. inhibition, % at 7.5 µM;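 active = mean replicate score, as percent of positive control median, at least 50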;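 also: strain carries kanamycin resistance gene driven by streptokinase promoter and grows in 40 µg/ml kanamycin; loss of luminescence reflects streptokinase promoter inhibition or plain growth inhibition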
tim10-1 inh = growth inhibitors of tim10-1 mutant yeast, primary screen, luminescence, uHTS; S. cerevisiae tim10-1 ts strain growth, BacTiter-Glo, 24 h; inhibition, % at 20 µM; hit rate 2.2% among 330,000;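 active = inhibition of at least 40%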;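 also: mutant grown at 25 °C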
tim10-1 confirm = growth inhibitors of tim10-1 mutant yeast, confirmation, single concentration, luminescence, S. cerevisiae | shares compounds with tim10-1 inh | S. cerevisiae tim10-1 ts strain growth, BacTiter-Glo, 24 h | inhibition, % at 20 µM | hit rate 56% among 7,400;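 active = inhibition of yeast growth at or above a set limit in either of two repeat tests at 20 µM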;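 also: tim10-1 mutant grown at permissive 25 °C to find synthetic lethal compounds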
Numbers stand for hits; i = inactive; ? = inconclusive; nt = no result given.

SMILES | tim23-1 inh | NALP3 yeast inh | TIM10 inh | SKKanGAS inh | tim10-1 inh | tim10-1 confirm
O=C(NCc1ccccn1)c1ccc(OC2CCN(Cc3cccs3)CC2)cc1 | i | i | i | i | i | nt
CCOC(=O)c1sc(NC(=O)CC)nc1C | i | i | i | i | i | nt
COc1cc(OC)c(OC)cc1CN1CCN(Cc2ccco2)CC1 | i | i | i | i | i | nt
COc1ccc(-c2c(C#CC(C)(C)O)c3ccccc3n2C)cc1 | i | i | i | nt | i | nt
S=c1[nH]nc(C23CC4CC(CC(C4)C2)C3)n1Cc1ccco1 | i | i | i | i | 40 | i
O=C(Cc1cccc(C(F)(F)F)c1)OCC(=O)N1CCN(S(=O)(=O)c2ccc(Cl)cc2)CC1 | i | i | i | i | 47 | i
O=C(Cn1c(S(=O)(=O)Cc2ccccc2)nc2ccccc21)N1CCCCC1 | i | i | i | i | i | nt
CCOC(=O)N1CCN(c2ccccc2OC)CC1 | i | i | i | i | i | nt
O=C(CN1CCN(c2nc(-c3ccc(F)cc3)cs2)CC1)Nc1ccc2c(c1)OCO2 | i | i | i | i | 46 | i
O=C(Nc1ccccc1)c1ccccc1N=Cc1ccccc1O | i | i | i | i | i | nt
Fc1c(F)c(C(F)(F)F)c(F)c(F)c1N/N=C\c1cccs1 | i | i | i | i | 47 | 69
CCN1CCN(C(=O)c2ccc3c(c2)c(C)c(C)n3Cc2ccccc2)CC1 | i | i | i | i | i | nt
CC(=O)Nc1ccccc1OCC(=O)c1cc(C)n(Cc2cccs2)c1C | i | i | i | i | 48 | i
Fc1ccc(F)c(NC(=S)NCCc2ccccc2)c1 | i | i | i | i | 46 | i
O=C(COC(=O)CCCc1nc2ccccc2s1)Nc1ncc(Cl)cc1Cl | i | i | i | i | i | nt
CC(C)(C)C(=O)Nc1cc(C(F)(F)F)ccc1N1CCOCC1 | i | i | i | i | i | nt
Fc1ccccc1CNCCC(Cc1ccccc1)c1ccc2c(c1)OCO2 (configuration not stated) | i | i | i | i | 47 | i
Cc1cc(SCC(=O)N(C)C2CCCCC2)nc2ccccc12 | i | i | i | nt | i | nt
COc1ccc(C2=CC(=O)C=CC2=O)cc1 | nt | nt | nt | i | nt | nt
Cc1nc(-c2ccccc2)sc1-c1n[nH]c(=S)n1C | i | i | i | i | 48 | i
O=C(Nc1ccccc1N1CCN(C(=O)c2ccc(Cl)cc2)CC1)c1cccc([N+](=O)[O-])c1 | i | i | i | i | 42 | i
O=C(NC12CC3CC(CC(C3)C1)C2)c1cc(F)c(F)c(F)c1F | i | i | i | i | i | nt
CN1CCN(C2Cc3ccccc3Sc3ccc(Cl)cc32)CC1 (configuration not stated) | i | i | i | nt | 52 | 36
N#Cc1c2n(c3c(N)ncnc13)CCCCC2 | i | i | i | i | i | nt
COc1ccc(C(=O)Oc2ccc3c(c2)OCO3)cc1OC | i | i | i | i | 42 | i
SMILES | tim23-1 inh | NALP3 yeast inh | TIM10 inh | SKKanGAS inh | tim10-1 inh | tim10-1 confirm
Cc1ccccc1Nc1nc(N)c2ccccc2n1 | i | i | i | i | i | nt
Cc1cccc(NC(=O)c2ccc3nccnc3c2)c1C | i | i | i | i | i | nt
CCc1ccc(NC(=O)C/C(C)=N/NC(=O)COc2ccc(C)cc2Br)cc1 | i | i | i | i | 45 | i
O=[N+]([O-])c1cc(CS(=O)(=O)Oc2ccc(Cl)cc2)c(O)c([N+](=O)[O-])c1 | i | i | i | i | i | nt
Cc1ccccc1-n1c(SCC(=O)Nc2ccccc2Cl)nc2n[nH]c(C)c2c1=N | i | i | i | i | 42 | i
Cc1ccccc1Cn1c(O)c(N=NC(=S)Nc2ccccc2F)c2ccccc21 | i | i | i | ? | i | nt
Cc1cc(OCC(=O)Nc2nccs2)c2c(C)cc(=O)oc2c1 | i | i | i | i | i | nt
COc1cc2c(cc1OC)C(C1C(=O)CC(C)(C)CC1=O)N(C(=O)CCl)CC2 (configuration not stated) | i | i | i | i | i | nt
Cc1ccc(Cl)cc1NC(=O)c1ccccc1OCC(=O)Nc1ccc(Cl)cc1 | i | i | i | i | 48 | i
COc1ccc(OC)c(-c2cc(C(=O)N3CCc4ccccc4C3)no2)c1 | i | i | i | i | 41 | i
COC(=O)c1c(NC(=O)Cn2cnc([N+](=O)[O-])n2)sc2c1CCC(C)C2 (configuration not stated) | i | i | i | i | 50 | i
COc1cccc(N2[C@@H](CC(C)=O)c3ccc(/C=C/C(C)=O)cc3S2(=O)=O)c1 | i | i | i | i | 44 | 34
Cc1ccc(/C=C2/Sc3ccccc3N(CC(=O)NCC3CCCO3)C2=O)cc1 (configuration not stated) | i | i | i | i | i | nt
CSC1=C(C#N)C(c2ccccc2Cl)C2=C(N1)c1ccccc1C2=O (configuration not stated) | i | i | i | i | 46 | i
O=S(=O)(c1ccccc1)N1CCN(Cc2ccccc2C(F)(F)F)CC1 | i | i | i | nt | 40 | i
COc1cc(OC)cc(C(=O)Nc2nc(CC(=O)NCc3ccc(F)cc3)cs2)c1 | i | i | i | i | i | nt
Cc1ccc(S(=O)(=O)NCCC(=O)NC2CCCCCC2)cc1 | i | i | i | nt | i | nt
CCn1c(NN)nc2sc3c(c2c1=O)CCC3 | i | i | i | nt | i | nt
Cc1ccccc1CNC(=O)c1ccccc1SCC(=O)NCc1ccco1 | i | i | i | nt | i | nt
Cc1ccccc1C(=O)NNC(=O)C1CCN(C(=O)Nc2ccccc2)CC1 | i | i | i | i | i | nt
Cc1nn2c(N3CCN(C(=O)c4ccco4)CC3)cc(C(C)(C)C)nc2c1-c1ccccc1 | i | i | i | 62 | 50 | i
Cc1cc(C)c2cc(C#N)c(N3CCCN(C(=S)NCCCN(C)C)CC3)nc2c1 | i | i | i | i | 40.2 | 30.6
COCCNC(=O)/C(C#N)=C/C(C)=C/c1ccccc1 | i | i | i | i | 53 | 42
Cc1nn(-c2ccccc2)c(N2CCCC2)c1/C=N/NC(=S)Nc1ccccc1C(F)(F)F | i | i | i | i | 41 | i
O=C(NCCc1ccccc1)C1CC(=O)N(C2CCCCC2)C1 (configuration not stated) | i | i | i | i | i | nt
COc1cc2c(cc1OC)C(c1ccccc1)N(C(=O)c1cccc(S(C)(=O)=O)c1)CC2 (configuration not stated) | i | i | i | i | i | nt
COc1ccc(CCC2(C)NC(=O)N(C(C)C(=O)Nc3ccccc3F)C2=O)cc1 (configuration not stated) | i | i | i | nt | i | nt
CCn1c2c(c3cc(Cl)ccc31)CCCC2=O | i | i | i | i | i | nt
